Screening results as filed in PubChem BioAssay.
In the library only some 3.6% were active in any assay of this set; here they are far more common.
mHTT-CaM PPI inh – disrupts binding of mutant huntingtin to calmodulin. AlphaScreen His-mHTT/GST-CaM binding, luminescence. P42858. inhibition, % at 15 µM. hit rate 3.6% among 190,000
Pf apPOL block – Pf-apPOL DNA polymerase inhibition; Recombinant Pf-apPOL, molecular beacon fluorescence, 1.5 h; hit rate 0.25% among 210,000; inhibition, % at 10 µM; AID 1794808
Of the large screens only hits and unclear results are named; the others gave an inactive call; ! = not confirmed by another sample. Cut-off read from the data, not from the text of the source: active = inhibition above about 50%; inactive = the rest.

Cc1cccc2oc(-c3cc(N=Cc4ccc([N+](=O)[O-])cc4)ccc3O)nc12	Pf apPOL block 59
CC(C)(C)N=C1Nc2ncccc2NC12CCCN(C(=O)Cc1c[nH]c3ccccc13)C2 (configuration not stated)	none
Cc1ccc(C(=O)Nc2ccc(S(=O)(=O)N3CCCC3)cc2)cc1C	none
CCCn1c(SC)nnc1SC	none (no result: mHTT-CaM PPI inh)
Cc1ccc(Cc2c(C)nc3c(C(=O)NC4CCCC4)c[nH]n3c2=O)cc1	mHTT-CaM PPI inh 75
Cc1nc(-c2cccnc2)nc2c1CCC(=O)N2CCN1CCCC1	Pf apPOL block 58
Cn1cccc1C(=O)NS(=O)(=O)c1ccccc1Cl	none
COc1cccc(Nc2ncc3c(n2)CCN(Cc2cccc(F)c2)C3)c1	none
O=C(Nc1ccc2c(c1)OCO2)N1CC2CCCN2c2ccccc21 (configuration not stated)	mHTT-CaM PPI inh 81
COc1ccc(N=c2scc(-c3ccc(I)cc3)n2CCO)cc1	mHTT-CaM PPI inh 66
O=C(NCCO)C1=Cc2ccccc2OC=C1	none
COc1ccc(NC(=O)CCOc2ccccc2)c(OC)c1	none
O=C(COc1ccc(Cl)cc1)NCCSc1c[nH]c2ccccc12	none
CC1CCN(C(=O)c2ccc3c(c2)CC(=O)N3Cc2cccc(F)c2)CC1	mHTT-CaM PPI inh 56.6
Cc1ccc(S(=O)(=O)N(C)CC(=O)N2CCCC2)cc1	none
O=C(Cc1c[nH]c2ncccc12)NCC1CCCCC1	none
Cc1ccc(C(=O)N2CCc3c(c(-c4nc(Cc5ccccc5)no4)nn3C)C2)c(C)c1	none
CCOc1ccc(N(CC(=O)NCc2ccco2)S(=O)(=O)c2ccc(SC)cc2)cc1	none
O=C(Nc1ccc(S(=O)(=O)Nc2ccccc2)cc1)c1ccc([N+](=O)[O-])cc1	none
COc1ccc(-c2noc(C3CCCN3C(=O)Nc3ccccc3C(F)(F)F)n2)cc1 (configuration not stated)	none
CCOc1ccc(NC(=O)CN2CCc3ccccc3C2C(=O)N2CCC(C)CC2)cc1 (configuration not stated)	none
Cc1ccc(OCCCCN2CCCCC2)cc1	none
CC(=O)N(CCC1(Cc2ccccc2)CCOC(C)(C)C1)Cc1ccccc1 (configuration not stated)	mHTT-CaM PPI inh 56
CCN1C(=O)Cc2cc(C(=O)N3CCN(c4ccccc4Cl)CC3)ccc21	none
COc1ccc(NC(=O)CC2(C)NN=C(c3ccccc3)S2)c(OC)c1 (configuration not stated)	mHTT-CaM PPI inh 73
CC(=O)c1ccc(NS(=O)(=O)c2ccc3[nH]c4c(c3c2)CCCCC4)cc1	mHTT-CaM PPI inh 70
Cc1cccc(N2CCN(C(=O)C3CCN(c4cncnc4N(C)C)CC3)CC2)c1C	mHTT-CaM PPI inh 52
COc1ccc(C)cc1NC(=O)C1CCc2nc(N3CCOCC3)ncc2C1 (configuration not stated)	none
COc1cc(C(c2cc3c(cc2O)OCO3)N2CCOCC2)cc(OC)c1OC (configuration not stated)	none (no result: Pf apPOL block)
CCC(C(=O)Nc1ccc(F)cc1F)c1ccccc1 (configuration not stated)	none
COc1ccc(-c2cc(OC)c3c(C)oc(C)c3c(=O)c2)cc1	mHTT-CaM PPI inh 54
CC(=O)Nc1ccc(-c2cn3nc(-c4ccccc4)sc3n2)cc1	mHTT-CaM PPI inh 58
CN(C)c1ccc(CCCNS(=O)(=O)c2ccc(Cl)s2)cc1	mHTT-CaM PPI inh 65
COc1cc(C(=O)Nc2nc(-c3ccccn3)cs2)cc(OC)c1OC	mHTT-CaM PPI inh 100
Cc1ccc(C(=O)Nc2ccc(N3CCN(C(=O)c4ccccc4)CC3)c(Cl)c2)cc1Cl	none
COc1ccc(C2=NN3C(C2)c2cccc(OC)c2OC3(C)C)cc1 (configuration not stated)	mHTT-CaM PPI inh 51
Oc1cc2c(cc1C(c1ccc3c(c1)OCO3)N1CCOCC1)OCO2 (configuration not stated)	mHTT-CaM PPI inh 94 (no result: Pf apPOL block)
Oc1ccccc1C1Oc2ccccc2C2CC(c3cccs3)=NN21 (configuration not stated)	mHTT-CaM PPI inh 51
Fc1ccc(F)c(-c2nc(-c3ccc4nncn4c3)no2)c1	none
Cc1ccc(S(=O)(=O)N2CCC(=O)N([C@H](COCc3cccc(C(F)(F)F)c3)C(C)C)CC2)cc1	none
O=c1nc(/C=C/c2ccc(-c3cccc(Cl)c3)o2)cc(C(F)(F)F)[nH]1	mHTT-CaM PPI inh 91
O=C(c1ccc(F)cc1)N1CCCN(Cc2noc(-c3ccccc3)n2)CC1	none
O=C1C(=O)N(Cc2ccc(Cl)cc2)c2ccc(S(=O)(=O)N3CCOCC3)cc21	mHTT-CaM PPI inh 92
COc1cccc2cc(-c3cc(=O)oc4cc5c(cc34)CCC5)oc12	none
Nc1nonc1/C(=N\O)N1CCN(c2ccc(Cl)cc2[N+](=O)[O-])CC1	mHTT-CaM PPI inh active
Cc1ccc(C2=NN(C(=O)CN3CCOCC3)C(c3ccccc3F)C2)cc1 (configuration not stated)	none
COc1cc(OC)cc(C2=Cc3ccccc3C(CC(C)=O)N2c2ccc(C#CCCO)cc2)c1 (configuration not stated)	none
Cc1ccccc1NC(=O)N1CC2CCCN2c2ccccc21 (configuration not stated)	mHTT-CaM PPI inh 61
COc1cc(Nc2cc(C(=O)N3CCCCC3)nc3ccccc23)cc(OC)c1	none
O=S(=O)(NCC(c1ccco1)N1CCOCC1)c1cccs1 (configuration not stated)	none
Cc1cc(=O)oc(C)c1C(=O)NCCCN(CC(C)C)CC(C)C	none
COc1ccc(C(=O)NC(Nc2ccc([N+](=O)[O-])cc2)C(Cl)(Cl)Cl)cc1 (configuration not stated)	none
COc1ccc(NC(=O)NCC(c2ccccc2Cl)N(C)C)cc1OC (configuration not stated)	none
O=C(CSc1cccc2cccnc12)Nc1ccccc1	none
COc1ccc(S(=O)(=O)Nc2cc(S(N)(=O)=O)ccc2C)cc1	none
Cn1nc(C(=O)NCc2ccccc2)c2c1CCN(C(=O)Cc1ccc(F)cc1)C2	mHTT-CaM PPI inh 78
O=C1C(=O)N(CCc2ccccc2)c2ccc(Cl)cc21	none
Cc1ccc(OCC(=O)Nc2ccc(F)cc2)c(C)c1	none
COCCCNC(=O)c1ccc(Cl)c(NC(=O)Nc2ccc(Cl)c(Cl)c2)c1	mHTT-CaM PPI inh 52.0
COCCN1COc2ccc3c(=O)c(Oc4cccc(OC)c4)c(C(F)(F)F)oc3c2C1	none
O=[N+]([O-])c1cc(F)c(N2CCCC2)cc1N1CCCCCC1	mHTT-CaM PPI inh 79
Cc1ccccc1C(=O)N1CCc2c(c(C(=O)NCc3ccccc3)nn2C)C1	none
COc1ccc(C2C(C#N)=C(N)Oc3n[nH]c(-c4cccs4)c32)c(OC)c1OC (configuration not stated)	none
Cc1ccc(S(=O)(=O)c2cc3c(=O)n4cc(C)ccc4nc3n(Cc3ccco3)c2=N)cc1	none
COc1ccc(C(=O)N2CCC3(CC2)NC(=O)N(Cc2cc(C)ccc2C)C3=O)cc1	none
COc1ccccc1Nc1ncc2c(n1)CCN(Cc1cc(Br)cs1)C2	none
Cc1cc(C)n(-c2ccc(=O)n(CCNC(=O)Cc3noc4ccccc34)n2)n1	none
